PubChem BioAssay (NCATS)
Several values for one entry are separate records, joined by “and”; a condition that tells them apart may be missing. Equal entries are not always repeated. Inconclusive results are not listed. Activity calls are given as the source filed them. Calls come from the whole dose curve; as a rule, active = well fitted inhibition curve with a large enough effect; inconclusive = small, poorly fitted or top-dose-only effect; inactive = flat fitted curve, though single readings scatter.

Assays:
[1] = tested on: CRL-7250; assay: Cytotoxic Profiling of Annotated Libraries Using Quantitative High-Throughput Screening (AID 1296008); details: Five cell lines viability, CellTiter-Glo ATP luminescence, 48-72 h; max response: active compounds read low; note: potency is the fitted concentration of half-maximal effect; for max response: % is set by controls: 0 for no effect and ±100 for the full control effect
How it was run: (§1)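 Compounds were pin-transferred onto cells and incubated 48 or 72 hr at 37 degree Celsius, 95% humidity. CellTiter-Glo was added, plates sat 10 min at room temperature, then ATP-coupled luminescence was imaged as the viability read-out.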

[2] = tested on: HEK293; assay: as above; details: Five cell lines viability, CellTiter-Glo ATP luminescence, 48-72 h; max response: active compounds read low
How it was run: as §1

[3] = tested on: HaCat; assay: as above; details: Five cell lines viability, CellTiter-Glo ATP luminescence, 48-72 h; max response: active compounds read low
How it was run: as §1

[4] = tested on: KB-3-1; assay: as above; details: Five cell lines viability, CellTiter-Glo ATP luminescence, 48-72 h; max response: active compounds read low
How it was run: as §1

[5] = tested on: NIH3T3; assay: as above; details: Five cell lines viability, CellTiter-Glo ATP luminescence, 48-72 h; max response: active compounds read low
How it was run: as §1

[6] = tested on: CRL-7250; assay: qHTS assay to identify novel small-molecules to repurpose for Merkel cell carcinoma treatment (AID 1296009); details: MCC and control cell lines, CellTiter-Glo viability, 72 h; at 44.8 µM (top of the series) unless noted
How it was run: (§2)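 Cells exposed to NPC (8-point) and MIPE (11-point) compound dilutions for 72 hr at 37 degree celsius; viability read by CellTiter-Glo luminescence, normalized to no-cell and DMSO in-plate controls.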

[7] = tested on: HEK293T; assay: as above; details: MCC and control cell lines, CellTiter-Glo viability, 72 h; at 44.8 µM (top of the series)
How it was run: as §2

[8] = tested on: HACAT; assay: as above; details: MCC and control cell lines, CellTiter-Glo viability, 72 h; at 44.8 µM (top of the series) unless noted
How it was run: as §2

[9] = tested on: TAB165; assay: qHTS profiling for inhibitors of Plasmodium falciparum proliferation (AID 504749); note: potency is the fitted concentration of half-maximal effect; details: P. falciparum in erythrocytes, SYBR Green DNA, 72 h; series mostly up to 28.7 µM
How it was run: (§3)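 P. falciparum-infected erythrocytes (0.3% parasitemia, 2.5% hematocrit final) were exposed to compounds for 72 h at 37 C in 5% CO2, then lysed with SYBR Green buffer overnight at room temperature; parasite DNA fluorescence was normalized to artemisinin and DMSO controls.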

[10] = tested on: W2; assay: as above; details: P. falciparum in erythrocytes, SYBR Green DNA, 72 h; series mostly up to 28.7 µM
How it was run: as §3
Note: nearly all actives have a fitted effect of over 60% in size.

C[N+]1(C)[C@@H]2CC[C@H]1CC(OC(=O)C(CO)c1ccccc1)C2 (some centres undefined)
inactive: outcome [1] | outcome [2] | max response [3] -1.21% | max response [4] -14.7% and 4.2% | max response [5] -5.19% | outcome [6] | outcome [7]

CNC(C)Cc1ccccc1OC (centres undefined)
inactive: max response [1] -10.9% | max response [2] -10.8% | max response [3] -16.5% | max response [4] 2.15% | max response [5] -6.74%

CN(C)CCc1c[nH]c2ccc(O)cc12
inactive: max response [1] 4.21% | max response [2] -2.05% | outcome [3] | max response [4] 2.29% | outcome [5] | outcome [8] inactive [at 92 µM]

NCc1cccnc1
inactive: Potency [9] | Potency [10] | max response [1] -13.7% | max response [2] -4.51% | outcome [3] | max response [4] -3.91% | max response [5] 3.43% | outcome [8]

OC(O)C(Cl)(Cl)Cl
inactive: Potency [9] | max response [1] -3.66% | max response [2] -2.43% | outcome [3] | max response [4] 1.25% | outcome [5] | outcome [8]

CN1[C@@H]2CC[C@H]1CC(OC(=O)c1cc(Cl)cc(Cl)c1)C2 (some centres undefined)
active: Potency [2] 26600 nM
inactive: max response [1] -20.4% | max response [3] 3.49% | max response [4] -13.9%

COc1cc(CC(C)N)cc2c1OCO2 (centres undefined)
inactive: max response [1] -5.81% | max response [2] -16.7% | max response [3] 1.78% | max response [4] -6.39% | max response [5] -6.97%

CC[C@]1(O)CC[C@H]2[C@@H]3CCC4=CCCC[C@@H]4[C@H]3CC[C@@]21C
inactive: max response [1] -110%

CCC(=O)OC1(c2ccccc2)CCN(C)CC1
inactive: max response [1] -2.3% | max response [2] -12.2% | max response [3] -5.78% | max response [4] 2.4% | max response [5] -0.056%

CCOC(=O)c1cncn1C(C)c1ccccc1 (centres undefined)
inactive: max response [1] 3.39% | outcome [1] | max response [2] -6.12% | outcome [2] | max response [3] -5.29% | outcome [3] | max response [4] 0.49% and 0.484% | max response [5] 1.83% and -0.636% | outcome [6] | outcome [8] | outcome [7]

CCC1(c2ccccc2)CCC(=O)NC1=O (centres undefined)
inactive: Potency [9] | outcome [1] | max response [2] -5.95% | max response [3] -1.76% | max response [4] -6.95% | max response [5] 4.7% | outcome [6]

O=C(O)c1nn(Cc2ccc(Cl)cc2Cl)c2ccccc12
inactive: Potency [9] | Potency [10] | max response [1] -5.04% and -7.58% | max response [2] -10.4% | outcome [2] | max response [3] -0.99% | outcome [3] | max response [4] 4.9% and -9.13% | max response [5] -6.41% | outcome [5] | outcome [8] | outcome [7]

COC(=O)C1=CCCN(C)C1
inactive: Potency [9] | Potency [10] | max response [1] -3.77% | outcome [1] | max response [2] 2.76% and 4.85% | max response [3] -4.46% | outcome [3] | max response [4] 6.89% and 12.1% | outcome [5] | outcome [6] | outcome [8]

CN(C)C(=O)Oc1cc(OC(=O)N(C)C)cc(C(O)CNC(C)(C)C)c1 (centres undefined)
inactive: max response [1] -6.2% | max response [2] -17.2% | outcome [3] | max response [4] -2.49% | max response [5] -1.01% | outcome [8]

CC(Cc1ccc2c(c1)OCO2)NO (centres undefined)
inactive: max response [1] -0.759% | max response [2] -1.22% | max response [3] -1.01% | max response [4] -9.46% | max response [5] 3.02%

CC1N=C(N)OC1c1ccccc1 (centres undefined)
inactive: max response [1] -30.4% | max response [2] -15.4% | outcome [3] | max response [4] -3.1% | max response [5] -2.85% | outcome [8] inactive [at 92 µM]

C[C@]12CC[C@H]3[C@@H](CCC4=CC(=O)CC[C@@H]43)[C@@H]1CC[C@@H]2O
inactive: max response [1] -5% | max response [2] 0.616% | outcome [3] | max response [5] -16.1% | outcome [8]
active: Potency [4] 11.6 µM and 20.6 µM

CN(C)CCc1c[nH]c2ccccc12
inactive: max response [1] 2.04% | max response [2] -13.9% | max response [3] 4.72% | max response [4] -5.51% | max response [5] 2.6%

CC(C)[N+](C)(CCC(C(N)=O)(c1ccccc1)c1ccccc1)C(C)C
inactive: Potency [9] | max response [1] 3.89% | max response [2] -1% | outcome [3] | max response [4] 11.9% | outcome [5] | outcome [8]

C[C@@H]1CN(C2CCC(C#N)(c3ccc(F)cc3)CC2)CC[C@]1(C(=O)O)c1ccccc1 (some centres undefined)
inactive: outcome [1] | max response [2] -6.67% | max response [3] 3.21% | max response [4] -4.01% | outcome [5] | outcome [6]

C[C@@H]1O[C@@H](O[C@@H]2C=C3CC[C@@H]4[C@H](CC[C@]5(C)[C@@H](c6ccc(=O)oc6)CC[C@]45O)[C@@]3(C)CC2)[C@H](O)[C@H](O)[C@H]1O
active: Potency [1] 13.3 nM | Potency [2] 33.5 nM | Potency [3] 42.2 nM

O=C(O)Cc1ccccc1
inactive: max response [1] -22.4% | max response [2] -7.97% | outcome [3] | max response [4] -2.72% | outcome [5] | outcome [8]

CCCOC(=O)Cc1ccc(OCC(=O)N(CC)CC)c(OC)c1
inactive: max response [1] -7.4% | max response [2] -10.1% | max response [3] -1.71% | max response [4] -8.87% | max response [5] -20.5%

O=C(O)CCCCCCNC1c2ccccc2CCc2ccccc21
inactive: max response [1] -2% | max response [2] 2.21% | max response [3] 0.465% | max response [4] 7.47% | max response [5] 1.62%

NC(=O)OCCCc1ccccc1
inactive: Potency [9] | Potency [10] | outcome [1] | max response [2] 3.07% | outcome [3] | max response [4] -19.1% | outcome [5] | outcome [6] | outcome [8]

CCOC(=O)c1ncn2c1CN(C)C(=O)c1c(I)cccc1-2
inactive: max response [1] -19.8% | max response [2] -11.8% | max response [3] -1.53% | max response [4] 1.54% | max response [5] -15.1%

CCC1(c2cccc(O)c2)CCCCN(C)C1 (centres undefined)
inactive: max response [1] -9.91% | max response [2] -2.39% | max response [3] -5.66% | max response [4] 24.1% | max response [5] 2.43%

CCCC[N+]1(C)[C@@H]2CC(OC(=O)[C@H](CO)c3ccccc3)C[C@H]1[C@@H]1O[C@@H]12 (some centres undefined)
inactive: max response [1] -24.5% | outcome [1] | outcome [2] | max response [3] -9.09% | outcome [3] | max response [4] 6.44% and 1.1% | max response [5] 4.56% and 3.97% | outcome [6] | outcome [8] | outcome [7]

C[C@@H]1C[C@@H]([C@H](O)CC2CC(=O)NC(=O)C2)C(=O)[C@@H](C)C1
active: Potency [1] 1.33 µM and 833 nM | Potency [2] 469 nM | Potency [3] 2350 nM | Potency [4] 3.66 µM and 1.48 µM | Potency [5] 473 nM and 235 nM

CN1C[C@@H](NS(=O)(=O)N(C)C)C[C@@H]2c3cccc4c3c(cn4C)C[C@H]21
inactive: outcome [1] | max response [2] -5.36% | outcome [3] | max response [4] -6.93% | max response [5] -4.54% | outcome [6] | outcome [8]

CCOP(=S)(OCC)O/N=C(\C#N)c1ccccc1
inactive: max response [1] -6.28% | outcome [2] | outcome [3] | max response [4] -0.0569% | outcome [5] | outcome [8] | outcome [7]

C=CCN1CC[C@]23CCCC[C@H]2[C@H]1Cc1ccc(O)cc13
inactive: max response [1] 1.58% | max response [2] -6.38% | outcome [3] | max response [4] 20.9% | max response [5] -4.67% | outcome [8]

COc1ccc(CN2CCNCC2)c(OC)c1OC
inactive: Potency [9] | max response [1] 0.0195% | max response [2] -9.25% | outcome [3] | max response [4] 5.8% | max response [5] 1.76% | outcome [8]

COP(=O)(OC)C(O)C(Cl)(Cl)Cl (centres undefined)
inactive: Potency [9] | max response [1] 3.85% | outcome [2] | outcome [3] | max response [4] -12.2% | outcome [5] | outcome [8] | outcome [7]
active: Potency [10] 4260 nM

CN1C(=O)CN=C(c2ccccc2)c2cc([N+](=O)[O-])ccc21
inactive: Potency [9] | Potency [10] | outcome [1] | max response [2] -10% | outcome [3] | max response [4] 9.64% | outcome [5] | outcome [6] | outcome [8]

NC(=O)CN1CCCC1=O
inactive: Potency [9] | Potency [10] | outcome [1] | outcome [2] | outcome [3] | max response [4] 4.93% | max response [5] -0.768% | outcome [8] | outcome [7]

COc1ccc2[nH]cc(CCN(C(C)C)C(C)C)c2c1
inactive: max response [1] -1.26% | max response [3] 1.43% | max response [4] -17% | max response [5] 1.94%

O=C1CN2CCOC2(c2ccccc2Cl)c2cc(Cl)ccc2N1 (centres undefined)
inactive: outcome [1] | max response [2] -3.36% | max response [3] -2.33% | outcome [5] | outcome [6]

ClCCCN1CCN(c2cccc(Cl)c2)CC1
inactive: outcome [1] | outcome [2] | outcome [3] | outcome [5] | outcome [6] | outcome [8] | outcome [7]

Cc1ccc(N=CN(C)C=Nc2ccc(C)cc2C)c(C)c1
inactive: Potency [9] | Potency [10] | max response [1] -6.67% | outcome [2] | max response [3] -15.3% | max response [4] 1.07% | outcome [5] | outcome [7]

c1ccc2nc(N3CCNCC3)ccc2c1
inactive: Potency [9] | Potency [10] | max response [1] -2.05% | max response [2] -18% | max response [3] -23.1% | max response [4] -16.3% | max response [5] 0.319%

CCCC(C)C1(CC)C(=O)N=C(S)NC1=O (centres undefined)
inactive: max response [1] -2.8% | outcome [2] | max response [3] -26.2% | max response [5] -2.94% | outcome [7]

COP(=S)(OC)Oc1ccc(Sc2ccc(OP(=S)(OC)OC)cc2)cc1
inactive: Potency [9] | Potency [10] | max response [1] -0.305% | max response [2] 3.86% | max response [3] -8.51% | max response [4] 1.06% | outcome [5]

ClCc1cccc(Cl)c1
inactive: max response [1] -10.5% | max response [2] -1.26% | max response [3] 1.97% | max response [5] 0.768%
